# Several values for one entry are separate records, joined by “and”; a condition that tells them apart may be missing. Equal values may be shown once. Records with an inconclusive call do not appear. Entries that show only a call come without a potency. The source holds several records for some structures; these can differ, active in one and inactive in another. Activity calls are given as the source filed them. Unless noted, the call rests on the fitted dose curve.
# Legend:
# [1] = Nuclear factor erythroid 2-related factor 2/antioxidant responsive element (Nrf2/ARE) small molecule agonists: qHTS cell viability counter screen in human keratinocytes (AID 1919968; active means well fitted curve in the direction sought with a large enough effect in the repeat runs; an effect the other way counts as inactive or inconclusive; further: nearly all actives have a fitted effect of over 55% in size; further: potency means the concentration at half of the fitted maximal effect)
# How it was run: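 Parallel cytotoxicity read: KeratinoSens HaCaT cells, compound treatment 23 h, viability by CellTiter-Fluor fluorescence 1 h post-reagent.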
# [2] = Nuclear factor erythroid 2-related factor 2/antioxidant responsive element (Nrf2/ARE) small molecule agonists: luciferase reporter gene qHTS assay in human keratinocytes (AID 1919969); further: nearly all actives have a fitted effect of over 35% in size; further: potency means the concentration at half of the fitted maximal effect
# [3] = target: Gonadotropin-releasing hormone receptor (Homo sapiens) (UniProt P30968); assay: Human gonadotropin-releasing hormone receptor (GnRHR) small molecule agonists, calcium flux assay in GnRHR-HEK293 cells (AID 1920063); further: nearly all actives have a fitted effect of over 35% in size
# Chain of Gonadotropin-releasing hormone receptor (Homo sapiens) (P30968 whole entry, looked up): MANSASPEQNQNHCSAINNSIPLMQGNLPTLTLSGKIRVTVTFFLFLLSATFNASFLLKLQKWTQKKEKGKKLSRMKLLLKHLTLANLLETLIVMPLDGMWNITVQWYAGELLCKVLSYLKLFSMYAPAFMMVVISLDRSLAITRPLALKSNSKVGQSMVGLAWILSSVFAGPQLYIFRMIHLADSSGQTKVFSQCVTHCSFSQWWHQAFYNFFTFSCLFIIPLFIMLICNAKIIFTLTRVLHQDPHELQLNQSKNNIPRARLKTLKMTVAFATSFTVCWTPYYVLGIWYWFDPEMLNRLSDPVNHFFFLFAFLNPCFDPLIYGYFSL
# How it was run: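 Calcium flux, agonist mode, human GnRHR stably integrated in HEK293; dye 1 h at 37 C before compound; Ex/Em=480/540 kinetic read, 3 min; 15 concentrations, triplicate.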
# [4] = target: KiSS-1 receptor (Homo sapiens) (UniProt Q969F8); assay: Human kisspeptin (KISS1R) small molecule agonists, calcium flux assay in KISS1R-HEK293 cells (AID 1920064; active means well fitted curve in the direction sought with a large enough effect in the repeat runs; an effect the other way counts as inactive or inconclusive)
# Chain of KiSS-1 receptor (Homo sapiens) (Q969F8 whole entry, looked up): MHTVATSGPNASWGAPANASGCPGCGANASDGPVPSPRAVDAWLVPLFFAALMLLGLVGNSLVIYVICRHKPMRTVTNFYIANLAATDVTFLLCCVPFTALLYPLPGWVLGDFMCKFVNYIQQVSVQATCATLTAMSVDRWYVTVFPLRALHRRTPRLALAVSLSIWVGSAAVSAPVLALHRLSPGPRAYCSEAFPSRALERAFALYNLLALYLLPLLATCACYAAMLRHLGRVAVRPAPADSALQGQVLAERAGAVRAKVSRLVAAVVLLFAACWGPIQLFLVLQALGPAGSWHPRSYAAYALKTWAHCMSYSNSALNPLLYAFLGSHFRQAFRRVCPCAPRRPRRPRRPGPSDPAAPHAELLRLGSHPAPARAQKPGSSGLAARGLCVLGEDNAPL
# How it was run: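 Triplicate 15-concentration series were applied to dye-loaded human KISS1R HEK293 cells, and agonist-evoked calcium fluorescence was captured for 3 min.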
# [5] = G protein-coupled receptor (GPCR) small molecule agonists, calcium flux assay: HEK293 wild type cell line counter screen (AID 1920065)
# How it was run: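 Non-specific calcium responders were flagged by adding DMSO-dissolved compounds to dye-loaded cells and reading 480/540 nm fluorescence each second for 3 min; ATP served as positive control.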
# [6] = p53 small molecule agonists, cell-based qHTS assay with human liver microsomes (AID 1963577);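 further: p53 response element beta-lactamase reporter cells with liver microsomes plus NADPH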
# How it was run: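 Reporter activation was measured by LiveBLAzer fluorescence intensity in p53RE-bla cells, which had been exposed to compounds for 16 h at 37 C alongside 0.5 mg/mL human liver microsomes and 0.5 mg/mL NADPH (final concentrations).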
# [7] = p53 small molecule agonists, cell-based qHTS assay with rat liver microsomes (AID 1963578)
# How it was run: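 Compound in DMSO added to p53RE-bla cells 5 h post-plating; rat microsomes/NADPH 0.5 mg/mL final; 16 h, 37 C; LiveBLAzer 2 h RT.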
# [8] = p53 small molecule agonists, cell-based qHTS assay with human liver microsomes: qHTS cell viability counter screen (AID 1963579); further: nearly all actives have a fitted effect of over 45% in size
# How it was run: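 HLM-supplemented (0.5 mg/mL final) and NADPH-supplemented (0.5 mg/mL final) p53RE-bla cultures, 4,000 cells per well, were dosed with compounds in DMSO for 16 h at 37 C; luminescent ATP detection (CellTiter-Glo, 30 min, room temperature) quantified surviving cells.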
# [9] = p53 small molecule agonists, cell-based qHTS assay with rat liver microsomes: qHTS cell viability counter screen (AID 1963580); further: nearly all actives have a fitted effect of over 45% in size
# How it was run: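 Cytotoxicity counter screen: intracellular ATP measured by CellTiter-Glo luminescence in the same wells as the beta-lactamase reporter read, on HCT-116 p53RE-bla cells exposed 16 h at 37 C to compounds with rat liver microsomes and NADPH, each 0.5 mg/mL final.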
# [10] = p53 small molecule agonists, cell-based qHTS assay: qHTS cell viability counter screen (AID 1963581); further: nearly all actives have a fitted effect of over 45% in size
# How it was run: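 Multiplexed with the reporter read, a CellTiter-Glo step (30 min, room temperature) gauges ATP-based viability of HCT-116 p53RE-bla cells after 16 h compound incubation at 37 C.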
# [11] = p53 small molecule agonists, cell-based qHTS assay (AID 1963582; active means well fitted activation curve with a large enough effect in the signal ratio in the repeat runs, not every such curve was filed as active; the % refers to the signal ratio)
# How it was run: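 Beta-lactamase reporter cells (p53RE-bla) treated with compounds for 16 h at 37 C; FRET substrate, 2 h, room temperature; fluorescence intensity.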
# [12] = target: 5-hydroxytryptamine receptor 2A (Homo sapiens) (UniProt P28223); assay: 5-hydroxytryptamine receptor 2A (HTR2A) small molecule antagonists, cell-based qHTS assay (AID 1963586); further: nearly all actives have a fitted effect of over 45% in size; further: potency means the concentration at half of the fitted maximal effect
# Chain of 5-hydroxytryptamine receptor 2A (Homo sapiens) (P28223 whole entry, looked up): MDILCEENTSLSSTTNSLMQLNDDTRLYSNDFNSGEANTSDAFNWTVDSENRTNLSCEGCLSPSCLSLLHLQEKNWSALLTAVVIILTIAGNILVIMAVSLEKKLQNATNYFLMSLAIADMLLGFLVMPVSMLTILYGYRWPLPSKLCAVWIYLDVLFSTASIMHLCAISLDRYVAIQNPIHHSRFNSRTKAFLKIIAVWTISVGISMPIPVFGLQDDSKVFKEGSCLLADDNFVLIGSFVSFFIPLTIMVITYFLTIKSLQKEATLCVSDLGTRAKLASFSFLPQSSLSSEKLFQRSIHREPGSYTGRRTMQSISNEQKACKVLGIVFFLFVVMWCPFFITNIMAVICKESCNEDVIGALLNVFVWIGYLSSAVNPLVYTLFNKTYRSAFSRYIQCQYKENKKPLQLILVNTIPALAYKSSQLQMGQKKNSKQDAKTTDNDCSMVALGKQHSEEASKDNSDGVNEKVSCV
# How it was run: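 CHO cells stably expressing human HTR2A were plated for 18 h at 37 C, then loaded with calcium dye for 1 h. Compounds were preincubated 5 min at room temperature before DOI (4 nM solution) was added. Kinetic fluorescence was read for 3 min.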
# [13] = target: 5-hydroxytryptamine receptor 2A (Homo sapiens) (UniProt P28223); assay: 5-hydroxytryptamine receptor 2A (HTR2A) small molecule agonists, cell-based qHTS assay (AID 1963587); further: nearly all actives have a fitted effect of over 30% in size; further: potency means the concentration at half of the fitted maximal effect
# How it was run: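 CHO cells stably expressing human HTR2A, plated 18 h, loaded with calcium dye 1 h at 37 C. Agonist mode: compounds added and intracellular calcium fluorescence recorded kinetically for 2 min at 1 sec intervals.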
# [14] = target: Muscarinic acetylcholine receptor M1 (Homo sapiens) (UniProt P11229); assay: Cholinergic receptor muscarinic 1 (CHRM1) small molecule antagonists, cell-based qHTS assay (AID 1963588); further: nearly all actives have a fitted effect of over 40% in size
# Chain of Muscarinic acetylcholine receptor M1 (Homo sapiens) (P11229 whole entry, looked up): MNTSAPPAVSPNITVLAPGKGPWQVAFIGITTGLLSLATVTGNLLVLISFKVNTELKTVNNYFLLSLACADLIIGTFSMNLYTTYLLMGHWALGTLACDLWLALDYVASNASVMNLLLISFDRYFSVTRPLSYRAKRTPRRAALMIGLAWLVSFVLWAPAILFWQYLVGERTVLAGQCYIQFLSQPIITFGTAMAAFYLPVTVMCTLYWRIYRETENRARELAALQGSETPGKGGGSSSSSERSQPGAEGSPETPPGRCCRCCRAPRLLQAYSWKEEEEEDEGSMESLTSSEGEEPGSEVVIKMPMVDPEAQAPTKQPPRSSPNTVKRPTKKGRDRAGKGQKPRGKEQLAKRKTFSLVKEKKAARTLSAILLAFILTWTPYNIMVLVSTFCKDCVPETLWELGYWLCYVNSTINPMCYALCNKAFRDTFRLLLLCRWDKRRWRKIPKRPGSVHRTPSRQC
# How it was run: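 Compounds were tested at 15 concentrations in three independent runs. Dye-loaded CHRM1-CHO cells were exposed 5 min at room temperature before stimulation by acetylcholine added at 50nM. Intracellular calcium was read kinetically on FDSS for 3 min.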
# [15] = target: Muscarinic acetylcholine receptor M1 (Homo sapiens) (UniProt P11229); assay: Cholinergic receptor muscarinic 1 (CHRM1) small molecule agonists, cell-based qHTS assay (AID 1963589); further: nearly all actives have a fitted effect of over 35% in size
# How it was run: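 qHTS, 15-point titration, 3 independent runs: compounds pin-transferred onto dye-loaded CHRM1-CHO cells (human M1), calcium fluorescence followed every second to detect agonism.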
# [16] = cAMP Responsive Elements (CRE) small molecule agonists, cell-based qHTS assay (AID 1963590)
# How it was run: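 Quantitative HTS for CRE agonists: HEK 293T CRE-bla cells, overnight plating, 3 h compound incubation at 37 C/5% CO2, then 2 h room-temperature LiveBLAzer B/G FRET substrate loading.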
# [17] = cAMP Responsive Elements (CRE) small molecule antagonists, cell-based qHTS assay (AID 1963591; active means well fitted inhibition curve with a large enough effect in the signal ratio in the repeat runs, not every such curve was filed as active; the % refers to the signal ratio)
# How it was run: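 Fluorescence intensity from cleaved LiveBLAzer B/G substrate (2 h, room temperature) quantified CRE-bla activity in HEK 293T cells exposed 3 h to compound with 0.25 uM final NKH477.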
# [18] = target: Beta-2 adrenergic receptor (Homo sapiens) (UniProt P07550); assay: Adrenergic beta2 receptor (ADRB2) small molecule antagonists, cell-based qHTS assay (AID 1963592); further: series mostly up to about 92 µM; nearly all actives have a fitted effect of over 50% in size
# Chain of Beta-2 adrenergic receptor (Homo sapiens) (P07550 whole entry, looked up): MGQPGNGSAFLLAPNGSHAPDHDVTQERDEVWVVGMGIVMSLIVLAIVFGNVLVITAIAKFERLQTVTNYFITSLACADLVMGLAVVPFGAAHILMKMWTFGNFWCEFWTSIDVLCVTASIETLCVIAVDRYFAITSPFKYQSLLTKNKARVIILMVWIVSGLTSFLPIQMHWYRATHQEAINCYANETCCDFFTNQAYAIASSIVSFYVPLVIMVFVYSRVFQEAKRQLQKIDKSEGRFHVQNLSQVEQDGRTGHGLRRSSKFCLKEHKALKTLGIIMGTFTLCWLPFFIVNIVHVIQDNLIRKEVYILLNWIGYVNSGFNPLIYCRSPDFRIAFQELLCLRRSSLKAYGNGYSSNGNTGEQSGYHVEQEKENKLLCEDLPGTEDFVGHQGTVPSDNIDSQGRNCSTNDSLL
# How it was run: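 Assay format: CHO-ADRB2 cells, 18-20hr seeding at 37C/5% CO2, then compound plus 1nM isoproterenol agonist mix for 0.5hr RT. Homogeneous time-resolved fluorescence cAMP detection after 1hr, expressed as 665/615 nm ratio.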
# [19] = target: D(2) dopamine receptor (Homo sapiens) (UniProt P14416); assay: Dopamine D2 receptor (DRD2) small molecule agonists, cell-based qHTS assay (AID 1963594); further: nearly all actives have a fitted effect of over 35% in size
# Chain of D(2) dopamine receptor (Homo sapiens) (P14416 whole entry, looked up): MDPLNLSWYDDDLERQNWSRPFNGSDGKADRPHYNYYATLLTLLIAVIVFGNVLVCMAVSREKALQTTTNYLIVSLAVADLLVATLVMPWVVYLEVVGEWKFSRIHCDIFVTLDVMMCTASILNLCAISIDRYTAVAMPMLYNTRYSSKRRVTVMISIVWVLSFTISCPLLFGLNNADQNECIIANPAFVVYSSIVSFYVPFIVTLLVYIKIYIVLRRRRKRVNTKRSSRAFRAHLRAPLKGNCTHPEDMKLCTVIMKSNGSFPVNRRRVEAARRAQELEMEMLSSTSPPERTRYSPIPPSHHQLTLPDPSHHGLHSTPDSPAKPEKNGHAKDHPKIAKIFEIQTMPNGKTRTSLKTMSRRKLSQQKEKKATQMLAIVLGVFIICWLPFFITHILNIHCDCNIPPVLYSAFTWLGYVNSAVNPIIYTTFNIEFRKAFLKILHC
# How it was run: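 HEK293 cells stably expressing human DRD2, pre-treated with PDE inhibitor Ro20-1724 (0.1 mM final) and compound 10 min at room temperature, then stimulated with NKH477 (200nM […]) for 30 min. cAMP read by HTRF (665/620 nm).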
# [20] = target: D(2) dopamine receptor (Homo sapiens) (UniProt P14416); assay: Dopamine D2 receptor (DRD2) small molecule antagonists, cell-based qHTS assay (AID 1963595; active means well fitted inhibition curve with a large enough effect in the signal ratio in the repeat runs, with a control signal flat; the % refers to the signal ratio)
# How it was run: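 Human DRD2 antagonist qHTS measuring cAMP by HTRF. The cells are exposed to compound for 10 min, then to NKH477 (200 nM) and quinpirole (12 nM) for 30 min at RT, with Ro20-1724 (0.1 mM) present throughout.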
SMILES,Potency [1],Potency [2],Potency [3],Potency [4],Potency [5],Potency [6],Potency [7],Potency [8],Potency [9],Potency [10],Potency [11],Potency [12],Potency [13],Potency [14],Potency [15],Potency [16],Potency [17],Potency [18],Potency [19],Potency [20]
O=C(O)c1ccc(S(=O)(=O)N(Cl)Cl)cc1,inactive,inactive,inactive,inactive,inactive,inactive,inactive,inactive,inactive,inactive,inactive,inactive,inactive,inactive,inactive,inactive,inactive,inactive,inactive,inactive
O=C(O)c1[nH]n(-c2ccc(S(=O)(=O)O)cc2)c(=O)c1N=Nc1ccc(S(=O)(=O)O)cc1,24.4 µM (active) and 45.4 µM (active),inactive,inactive,inactive,inactive,inactive,inactive,inactive,inactive,inactive,inactive,inactive,inactive,inactive,inactive,inactive,inactive,inactive,inactive,
CCc1cccc(CC)c1N,inactive,inactive,inactive,inactive,inactive,inactive,inactive,inactive,inactive,inactive,inactive,inactive,inactive,inactive,inactive,inactive,inactive,inactive,inactive,inactive
CC(C)(C)C1CCC(O)CC1 (stereo not given),inactive,inactive,inactive,inactive,inactive,inactive,inactive,inactive,inactive,inactive,inactive,inactive,inactive,inactive,inactive,inactive,inactive,inactive,inactive,inactive
CCCCOCCOC(=O)c1ccccc1C(=O)OCCOCCCC,47.5 µM (active) and inactive,23.8 µM (active) and 68.6 µM (active),inactive,inactive,inactive,inactive,inactive,inactive,inactive,inactive,inactive,inactive,inactive,inactive,inactive,inactive,inactive,inactive,inactive,inactive
Cc1ncc[nH]1,inactive,inactive,inactive,inactive,inactive,inactive,inactive,inactive,inactive,inactive,inactive,inactive,inactive,inactive,inactive,inactive,inactive,inactive,inactive,inactive
CCCCCCCCCCCCc1ccccc1,inactive,61.2 µM (active) and inactive,inactive,inactive,inactive,inactive,inactive,inactive,inactive,inactive,inactive,inactive,inactive,inactive,inactive,inactive,inactive,inactive,inactive,inactive
O=C1CCCCCCCCCCCN1,inactive,inactive,inactive,inactive,inactive,inactive,inactive,inactive,inactive,inactive,inactive,inactive,inactive,inactive,inactive,inactive,inactive,inactive,inactive,inactive
Nc1ccc(Nc2ccccc2)cc1,inactive,53.9 µM (active) and inactive and 30.6 µM (active),inactive,inactive,inactive,inactive,inactive,inactive,inactive,inactive,inactive,inactive and 3.75 µM (active),7.68 µM (active) and 24.6 µM (active) and 3.89 µM (active),inactive,inactive,inactive,inactive,,,
C/C=C/c1ccc(OCC)c(O)c1,inactive,inactive,inactive,inactive,inactive,inactive,inactive,inactive,inactive,inactive,inactive,inactive,inactive,inactive,inactive,inactive,inactive,inactive,inactive,inactive
CCC(C)C=O (stereo not given),inactive,inactive,inactive,inactive,inactive,inactive,inactive,inactive,inactive,inactive,inactive,inactive,inactive,inactive,inactive,inactive,inactive,inactive,inactive,inactive
CCC(=O)OC/C=C/c1ccccc1,inactive,inactive,inactive,inactive,inactive,inactive,inactive,inactive,inactive,inactive,inactive,inactive,inactive,inactive,inactive,inactive,inactive,inactive,inactive,
ClC1=C(Cl)C(Cl)(Cl)C(Cl)=C1Cl,inactive,inactive and 61.1 µM (active),inactive,inactive,inactive,inactive,inactive,inactive,inactive,inactive,inactive,inactive,inactive,inactive,inactive,inactive,inactive,inactive,inactive,inactive
CC(CCl)OP(=O)(OC(C)CCl)OC(C)CCl (stereo not given),inactive,inactive,inactive,inactive,inactive,inactive,inactive,inactive,inactive,inactive,inactive,inactive,inactive,inactive,inactive,inactive,inactive,inactive,inactive,inactive
COC(=O)/C=C\C(=O)OC,inactive,inactive,inactive,inactive,inactive,inactive,inactive,inactive,inactive,inactive,inactive,inactive,inactive,inactive,inactive,inactive,inactive,inactive,inactive,inactive
